The structures appear in SMILES notation. The source made the active and inactive calls.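 How the source made its calls, unless noted: active means inhibition of the reporter signal at or above 50%; inactive means inhibition below 50%.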

Data on 14 molecules can be found in PubChem BioAssay.

Assay [1] in a line: inhibitors of TNFa-induced NFkB p65 translocation, primary screen, imaging, HUVEC, MLSMR starter and 10KST1 sets (AID 438;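 active means inhibition above 20% together with a positive visual image hit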;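 further: compound added about 3h40 before a 20 min TNFalpha stimulation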;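 on inhibition: signal is the nuclear over cytoplasmic p65 intensity ratio per well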). The note with it: HUVEC TNFa-induced p65 nuclear translocation; cell count: measured here: nuclei count (cytotoxicity indicator), at 2.08 µM; inhibition: at 2 µM, stronger effect = higher value, 0% TNFa-plus-vehicle, 100% no-TNFa wells.
The nature of assay [2]: reduction of polyQ htt aggregates in cells – imaging, exon1htt(103Q)mCFP cells, high-content imaging, primary screen (AID 483;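 active means visual image review flags a hit and inhibition of aggregation exceeds 20%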;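 further: compound exposure lasted 3 days before fixation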;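 on nuclei count: percent of the per-plate median nuclei count of sample wells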). The conditions noted are these: exon1htt(103Q)mCFP cell line, aggregate imaging, at 2 µM; inhibition of aggregation: stronger effect = higher value; nuclei count: measured here: cell count, toxicity.
Assay [3] is described as follows: endothelial E-selectin expression blockers – imaging, HUVEC, immunofluorescence, MLSMR starter and 10KST1 sets, primary screen (AID 487;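 active means visually confirmed hit in the image check and inhibition above 20%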;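 on inhibition: signal is fraction of cell area covered by stained E-selectin grains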;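 on nuclei count: 100% = median nuclei count of all wells on the same plate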). The conditions noted are these: HUVEC TNFalpha-induced E-selectin immunofluorescence imaging, at 2 µM; inhibition: stronger effect = higher value; nuclei count: measured here: cell number, toxicity.
For assay [4], the target named is Voltage-gated potassium channel subunit beta-2 (Rattus norvegicus) (UniProt P62483). In words: inhibitors of rat Kvbeta2 reductase activity – biochemical, NADPH fluorescence, primary screen (AID 622;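 active means fluorescence slope higher than the sample average by over 3 SD, cut at about -0.22 in these data, passing the limit was not always enough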;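 further: slope of raw intensity against log time taken from 70 to 1610 s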). The note with it: recombinant KvBeta, 4-cyanobenzaldehyde reduction, at 10 µM, stronger effect = higher value.
Chain of Voltage-gated potassium channel subunit beta-2 (Rattus norvegicus) (P62483 whole entry, looked up): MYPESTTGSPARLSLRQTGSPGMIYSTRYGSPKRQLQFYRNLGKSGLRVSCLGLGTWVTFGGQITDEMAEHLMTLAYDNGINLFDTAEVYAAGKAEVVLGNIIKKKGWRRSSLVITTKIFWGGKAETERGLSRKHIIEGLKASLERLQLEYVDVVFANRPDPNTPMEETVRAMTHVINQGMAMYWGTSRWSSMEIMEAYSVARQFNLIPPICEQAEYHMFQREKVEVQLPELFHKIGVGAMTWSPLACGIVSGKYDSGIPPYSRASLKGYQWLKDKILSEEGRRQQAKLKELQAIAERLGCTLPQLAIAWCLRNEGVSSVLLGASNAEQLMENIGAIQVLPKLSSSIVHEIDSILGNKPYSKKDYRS
Assay [5] has the same target. In words: enhancers of rat Kvbeta2 NADPH turnover – biochemical, NADPH fluorescence, primary screen (AID 623;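 active means NADPH fluorescence slope more negative than the mean of all samples by about 3 SD, 99.7% confidence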;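 further: fluorescence intensity change per second fitted from 20 to 320 s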). The conditions noted are these: Recombinant KvBeta, NADPH fluorescence decrease slope, 10 min; at 10 µM; stronger effect = lower value.
Assay [6] addresses Alpha-2C adrenergic receptor (Homo sapiens) (UniProt P18825). In words: compounds altering alpha2C-coupled GIRK flux – cell-based, HEK293 alpha2C/GIRK1/2, thallium flux, primary screen (AID 624;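 active means fluorescence slope after compound addition differing from the mean of all screened samples at 99.7% confidence, in either direction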;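 further: slope of fluorescence ratio to pre-addition baseline per second over 15 to 24 s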). The note with it: thallium flux BTC fluorescence, at 10 µM, actives lie on both sides.
A short description of assay [7]: blockers of RIG-like receptor reporter activation – cell-based, Sendai virus stimulus, luciferase, 10K MLSCN set, TLR/RLR signaling modifier project, primary screen (AID 602276;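 active means inhibition at or above 50% at 10 µM; inactive means inhibition below 50%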;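 further: firefly luciferase from ISG56 promoter only with Renilla not read in this screen; 0% = Sendai virus plus DMSO and 100% = medium plus DMSO without virus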). The note with it: HEK293 RL24 IRF3 luciferase reporter, at 10 µM, stronger effect = higher value.
The nature of assay [8]: TLR3 IRF3 reporter activation blockers – cell-based, poly I:C stimulus, luciferase, 10K MLSCN set, primary screen (AID 602277). The note with it: HEK293-TLR3 RL24 IRF3 luciferase reporter, at 10 µM, stronger effect = higher value. (A reporter such as luciferase makes a cellular process visible.)

Chain of Alpha-2C adrenergic receptor (Homo sapiens) (P18825 whole entry, looked up): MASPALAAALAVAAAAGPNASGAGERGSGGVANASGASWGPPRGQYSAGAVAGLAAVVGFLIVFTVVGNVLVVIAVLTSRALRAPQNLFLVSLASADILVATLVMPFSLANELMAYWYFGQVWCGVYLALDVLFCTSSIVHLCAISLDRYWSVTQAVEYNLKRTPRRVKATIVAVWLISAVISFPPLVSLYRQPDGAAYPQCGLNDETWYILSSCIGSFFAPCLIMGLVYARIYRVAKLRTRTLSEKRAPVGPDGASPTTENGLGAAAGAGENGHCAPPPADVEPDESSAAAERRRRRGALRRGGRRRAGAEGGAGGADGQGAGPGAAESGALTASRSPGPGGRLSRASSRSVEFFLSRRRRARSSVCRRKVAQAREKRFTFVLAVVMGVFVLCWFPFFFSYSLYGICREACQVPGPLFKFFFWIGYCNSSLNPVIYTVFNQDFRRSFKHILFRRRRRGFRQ

By inhibition is commonly meant the change of the read-out against control, counted positive when it falls. For `COc1cccc(OCc2nc3ccccc3[nH]2)c1`, in assay [1], the cell count was determined as 596. Moreover, the inhibition in assay [1] was -4.8% (inactive); in assay [3] it was -75.3% (inactive); in assay [7], -67.8% (inactive); in assay [8] it was -190% (inactive). Besides, the inhibition of aggregation in assay [2] was 3.2% (inactive). In addition, the figures for the nuclei count in assay [2] and in assay [3] were 102% and 114%, respectively. Also, the fluorescence slope in assay [4] is -0.57 (inactive). Further, the NADPH fluorescence slope in assay [5] was -9.8e-06 (inactive). Besides, the slope in assay [6] is 0.0079 (inactive).

Regarding `Cc1nnc(SCC(=O)N2CC(=O)Nc3ccccc32)n1-c1ccccc1`, the cell count in assay [1] amounted to 502. In addition, the inhibition in assay [1] is -4.7% (inactive); in assay [3], -190% (inactive); in assay [7] it was 19.7% (inactive); in assay [8] it was 22.4% (inactive). The inhibition of aggregation in assay [2] is -14.7% (inactive). Also, the nuclei count came out at 102% in assay [2] and 134% in assay [3]. Moreover, in assay [4], the fluorescence slope is -0.483 (inactive). Further, in assay [5], the NADPH fluorescence slope was -3.9e-05 (inactive). For the same molecule, the slope in assay [6] was 0.00543 (inactive).

For `CCOC(=O)C1=C(C)NC(=O)NC1c1ccc(OCCO)c(OC)c1` (centres undefined), the cell count in assay [1] came to 634. The inhibition in assay [1] was -12.8% (inactive); in assay [3] it was 30.3% (inactive); in assay [7] it was -1.76% (inactive); in assay [8] it was 25.5% (inactive). The inhibition of aggregation in assay [2] was -2.9% (inactive). Also, the figures for the nuclei count in assay [2] and in assay [3] were 102% and 89.2%, respectively. Besides, in assay [4], the fluorescence slope is -0.468 (inactive). In assay [5], the NADPH fluorescence slope is -4.3e-05 (inactive). Further, the slope in assay [6] was 0.00652 (inactive).

As for `CS(=O)(=O)N(Cc1ccccc1)c1ccc(C(=O)N2CCOCC2)cc1`, the cell count in assay [1] was determined as 297. The inhibition is 11.6% (inactive) in assay [1], 41.9% (inactive) in assay [3], -11.4% (inactive) in assay [7] and 0.146% (inactive) in assay [8]. The inhibition of aggregation in assay [2] is 23% (inactive). Moreover, the nuclei count is 91.2% in assay [2] and 96.9% in assay [3]. In addition, in assay [4], the fluorescence slope was -0.516 (inactive). For the same molecule, the NADPH fluorescence slope in assay [5] is -1.2e-05 (inactive). Also, in assay [6], the slope was 0.00702 (inactive).

Consider `COC(=O)c1ccccc1NC(=O)Cn1ccnc1`, for which the cell count in assay [1] came to 310. The inhibition was -5.7% (inactive) in assay [1], -12% (inactive) in assay [3], 5.19% (inactive) in assay [7] and 23.4% (inactive) in assay [8]. In addition, in assay [2], the inhibition of aggregation is 3.6% (inactive). Besides, the results for the nuclei count in assay [2] and in assay [3] were 78.1% and 86.6%, respectively. The fluorescence slope in assay [4] was -0.591 (inactive). Also, the NADPH fluorescence slope in assay [5] is -6.8e-05 (inactive). Besides, the slope in assay [6] is 0.00553 (inactive).

In the case of `CCOc1ccc2c(c1)c1nnc(SCC(=O)N3CCC(C)CC3)nc1n2C`, in assay [1], the cell count was 432. For the same molecule, the inhibition is -0.2% (inactive) in assay [1], -30.2% (inactive) in assay [3], -10.6% (inactive) in assay [7] and -29.5% (inactive) in assay [8]. Also, the inhibition of aggregation in assay [2] was 0.1% (inactive). Further, the nuclei count stood at 99.9% in assay [2] and 114% in assay [3]. Moreover, the fluorescence slope in assay [4] is -0.326 (inactive). Besides, in assay [5], the NADPH fluorescence slope is -5.2e-05 (inactive). In assay [6], the slope was 0.00371 (inactive).

Turning to `CC(=O)c1cccc(S(=O)(=O)N2CCC(n3nnc4cc(F)ccc43)CC2)c1`, the cell count in assay [1] is 598. Besides, the inhibition was 2.7% (inactive) in assay [1], -14.7% (inactive) in assay [3], -0.237% (inactive) in assay [7] and 31.4% (inactive) in assay [8]. Moreover, the inhibition of aggregation in assay [2] is 3.8% (inactive). For the same molecule, the nuclei count stood at 90.5% in assay [2] and 93.6% in assay [3]. Moreover, the fluorescence slope in assay [4] is -0.4 (inactive). The NADPH fluorescence slope in assay [5] was 2.2e-05 (inactive). The slope in assay [6] was 0.00694 (inactive).

Turning to `CC(C)(C)C(=O)CNS(=O)(=O)c1ccc(S(=O)(=O)NC2CCCC2)cc1`, the cell count in assay [1] came out at 479. The inhibition in assay [1] is 6% (inactive); in assay [3] it was -35.9% (inactive); in assay [7] it was 9.9% (inactive); in assay [8] it was 22.1% (inactive). The inhibition of aggregation in assay [2] is 2.6% (inactive). The nuclei count in assay [2] came out at 113%; in assay [3] it was 94.4%. The fluorescence slope in assay [4] is -0.47 (inactive). The NADPH fluorescence slope in assay [5] was 2.8e-05 (inactive). For the same molecule, the slope in assay [6] is 0.00543 (inactive).

For the molecule `COc1cccc(Oc2cn[nH]c2-c2ccc(O)cc2O)c1`, in assay [1], the cell count came to 361. Moreover, the inhibition was 10.2% (inactive) in assay [1], -104% (inactive) in assay [3], -4.4% (inactive) in assay [7] and 12.8% (inactive) in assay [8]. Moreover, the inhibition of aggregation in assay [2] is -13.9% (inactive). For the same molecule, the nuclei count in assay [2] stood at 103%; in assay [3], 101%. Further, in assay [4], the fluorescence slope was -0.453 (inactive). The NADPH fluorescence slope in assay [5] was 4.8e-05 (inactive). In addition, in assay [6], the slope is 0.0038 (inactive).

As for `CCCCSCCCNC(=O)CS(=O)Cc1nc(-c2cccc(C)c2)oc1C` (centres undefined), in assay [1], the cell count was determined as 527. The inhibition in assay [1] was -9.6% (inactive); in assay [3] it was -27.5% (inactive); in assay [7], 10.8% (inactive); in assay [8], 10.7% (inactive). Besides, the inhibition of aggregation in assay [2] is -1.1% (inactive). For the same molecule, the nuclei count was 107% in assay [2] and 113% in assay [3]. For the same molecule, in assay [4], the fluorescence slope was -0.308 (inactive). Moreover, the NADPH fluorescence slope in assay [5] is 1.3e-05 (inactive). Also, the slope in assay [6] is -0.000762 (active).

On to `C=C(Cl)COc1ccc2c(C)cc(=O)oc2c1`, for which, in assay [1], the cell count was 319. Moreover, the inhibition is -6.8% (inactive) in assay [1], -31.6% (inactive) in assay [3], -24.5% (inactive) in assay [7] and -67.7% (inactive) in assay [8]. Further, in assay [2], the inhibition of aggregation was -0.8% (inactive). Further, the values for the nuclei count in assay [2] and in assay [3] were 71.6% and 101%, respectively. The fluorescence slope in assay [4] was -0.587 (inactive). For the same molecule, in assay [5], the NADPH fluorescence slope is 3.6e-07 (inactive). Besides, the slope in assay [6] was 0.00646 (inactive).

Turning to `Nc1nnnn1NCc1cccc(OCc2ccccc2)c1`, in assay [1], the cell count came out at 582. The inhibition in assay [1] is -9.5% (inactive); in assay [3], -2.2% (inactive); in assay [7] it was 5.03% (inactive); in assay [8] it was -6.8% (inactive). For the same molecule, the inhibition of aggregation in assay [2] was 11.2% (inactive). In addition, the nuclei count in assay [2] was 64.2%; in assay [3], 137%. The fluorescence slope in assay [4] is -0.5 (inactive). For the same molecule, the NADPH fluorescence slope in assay [5] is -2.7e-05 (inactive). Besides, the slope in assay [6] was 0.00425 (inactive).

Regarding `CCSc1nnc(NC(=O)C2CCCN(S(=O)(=O)c3cnc[nH]3)C2)s1` (centres undefined), the cell count in assay [1] was 577. The inhibition was -0.5% (inactive) in assay [1], -101% (inactive) in assay [3], 9.63% (inactive) in assay [7] and 21.5% (inactive) in assay [8]. Besides, the inhibition of aggregation in assay [2] was 10% (inactive). The nuclei count in assay [2] worked out at 101%; in assay [3], 125%. In assay [4], the fluorescence slope is -0.537 (inactive). Moreover, in assay [5], the NADPH fluorescence slope was -2.1e-05 (inactive). Besides, in assay [6], the slope was 0.00708 (inactive).

Consider `CCOC(=O)CSc1nnc2n1C(C)(C)Cc1ccccc1-2`, for which, in assay [1], the cell count came to 305. Moreover, the inhibition in assay [1] was -0.9% (inactive); in assay [3], -102% (inactive); in assay [7], -15.4% (inactive); in assay [8] it was -27.1% (inactive). For the same molecule, the inhibition of aggregation in assay [2] is 0.5% (inactive). Further, the nuclei count in assay [2] was 51.3%; in assay [3], 117%. The fluorescence slope in assay [4] is -0.384 (inactive). Besides, the NADPH fluorescence slope in assay [5] was -8.4e-05 (inactive). Moreover, the slope in assay [6] is 0.00549 (inactive).
